In PubChem BioAssay (EPA / NIEHS):
Where “and” joins values, the source holds several entries; their conditions need not be identical. Identical values can stand only once. Inconclusive results are not listed. Where a structure was tested more than once in an assay, its records may differ in their call. Calls of active or inactive are those of the source. The calls were made as follows, unless noted: active = hit-call score of the fitted dose curve at least 0.9, where 1 is the maximum; inconclusive = response in the unintended direction; inactive = score below 0.9.

Columns and labels:
[1] = test system: Thyroperoxidase (TPO), gene 54314; experiment: CCTE_Simmons_AUR_rTPO: CCTE's Amplex UltraRed Assay for Thyroperoxidase (TPO) Inhibition, Simmons Lab (AID 2283662);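 as to AC50: potency for loss of signal meaning inhibition of peroxidase activity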
Procedure, shortened: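 Endpoint is decreased Amplex UltraRed fluorescence after a 30-min, 37C reaction of rat thyroid microsomes with 300 uM H2O2. Eight test concentrations (5 nM–87.5 uM final) in 0.5% DMSO, three biological replicates each.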

[2] = CCTE_Simmons_CellTiterGLO_HEK293T: Viability Assessment in CCTE's Assays for Thyroperoxidase (TPO) Inhibition, Simmons Lab (AID 2283665)
Procedure, shortened: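 HEK293T, 10 000 cells/well, DMEM + 1% FBS; 8-pt titration 5 nM–87.5 uM [final], 0.5% DMSO; 24 hr, 37C, 5% CO2; CellTiter-Glo luminescence; n=3 biological replicates.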

[3] = target: Luciferin 4-monooxygenase (Photinus pyralis) (UniProt P08659); experiment: CCTE_Simmons_QuantiLum_inhib_2: CCTE's Firefly Luciferase Inhibition Assay, Simmons Lab (AID 2283767);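 as to AC50: potency for inhibitors that lower luciferase luminescence relative to DMSO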
Procedure, shortened: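 Luminescence loss relative to DMSO vehicle defines inhibition; detection reagent containing 150 uM D-luciferin and 147 uM dATP (final, pH 7.8) is injected immediately before each read. Enzyme is preincubated with an 8-point titration (5 nM–87.5 uM final) for 30 min at 37C.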

[4] = target: human Dopamine Transporter (DAT), SLC6A3 (gene 6531) (UniProt Q01959); experiment: NVS_TR_hDAT: NovaScreen (NVS) Transporter Assay for human Dopamine Transporter (DAT) (AID 2283374);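 also: activity means loss of bound radioligand signal relative to DMSO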
Procedure, shortened: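 Cell-free radioligand binding to extracted human DAT protein, read 1 h after dosing by filter-based scintillation counting. Loss of specific binding scored against DMSO baseline; primary screen in duplicate at 25 uM, actives then run in concentration series.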

[5] = TAMU_PeakParms_SingleDonor1434_Chronotropy: Texas A&M University (TAMU) 1.5-hr Human Induced Pluripotent Stem Cell (iPSC)-derived Cardiomyocytes Calcium (Ca+2) Flux Assay for Cardiotoxicity: Chronotropy (changes in peak frequency) (AID 2284217; active = hit-call score of the fitted dose curve at least 0.9, where 1 is the maximum; inactive = score below 0.9); conditions: actives raise or lower the signal
Procedure, shortened: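 Using fluorescent Ca2+ flux, average beats per second are measured in human iPSC-derived cardiomyocytes treated 90 min (0.5% DMSO vehicle, 0.2–100 uM). Non-beating data points are removed; activity is modeled in both directions relative to DMSO controls.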

[6] = CCTE_Shafer_MEA_acute_burst_duration_mean: CCTE's Neural Acute Assay for Mean Burst Duration, Shafer Lab (AID 2284014; active = hit-call score of the fitted dose curve at least 0.9, where 1 is the maximum; inactive = score below 0.9;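 also: hits are decreases in mean burst duration relative to DMSO controls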)
Procedure, shortened: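 Primary rat cortical neurons on 16-electrode MEA wells, treated on DIV 13 or 15 with compound (0.03-40 uM; ≥3 wells each). 40-min baseline and 40-min exposure recordings at 37 C; percent change in mean burst duration per well versus DMSO.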

[7] = CCTE_Shafer_MEA_acute_per_burst_spike_number_mean: CCTE's Neural Acute Assay for Average Number of Spikes Per Burst, Shafer Lab (AID 2284015; active = hit-call score of the fitted dose curve at least 0.9, where 1 is the maximum; inactive = score below 0.9;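 also: hits are decreases in mean spikes per burst versus baseline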)
Procedure, shortened: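 We recorded spontaneous network firing of rat cortical neurons for 40 min before and 40 min during exposure to compound at 0.03-40 uM, at 37 C. Spikes were detected adaptively at 8x rms noise, and the change in average spikes per burst was fitted against DMSO.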

[8] = CCTE_Shafer_MEA_acute_interburst_interval_mean: CCTE's Neural Acute Assay for Mean Interburst Interval, Shafer Lab (AID 2284016; active = hit-call score of the fitted dose curve at least 0.9, where 1 is the maximum; inactive = score below 0.9;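 also: percent change of mean interburst interval versus each well's own pre-dose baseline; curves fitted for decrease in interburst interval relative to DMSO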)
Procedure, shortened: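 MEA recording of spontaneous network bursting in primary rat cortical cultures; mean interburst interval was compared before and after a 40-min compound exposure (0.03-40 uM) and expressed as percent change, relative to DMSO.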

[9] = CCTE_Shafer_MEA_acute_network_burst_percentage: CCTE's Neural Acute Assay for Percentage of Network Bursts, Shafer Lab (AID 2284022; active = hit-call score of the fitted dose curve at least 0.9, where 1 is the maximum; inactive = score below 0.9;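 also: curves fitted for loss so actives lower network burst percentage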)
Procedure, shortened: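 Readout is the fraction of spikes falling in network bursts, expressed as per-well percent change from a 40-min pre-exposure baseline. Primary rat cortical neurons on MEA were exposed to 0.03-40 uM compound on DIV 13 or 15 and recorded for 40 min at 37 C.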

[10] = CCTE_Shafer_MEA_acute_cross_correlation_area: CCTE's Neural Acute Assay for Area of Cross Correlation, Shafer Lab (AID 2284024; active = hit-call score of the fitted dose curve at least 0.9, where 1 is the maximum; inactive = score below 0.9;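 also: area under pooled inter-electrode spike cross-correlation near zero lag as percent change from own baseline; curves fitted for loss of cross-correlation area so actives lower synchrony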;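 as to outcome: rat primary cortical neuron networks on 48-well MEA at DIV 13 or 15 with 40 min exposure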)
Procedure, shortened: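 Plates equilibrated 20 min at 37 C, then 40 min baseline was recorded, compound was added (0.03-40 uM), and a further 40 min was recorded. Wells needed ≥10 active electrodes (≥5 spikes/min) on exposure day.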

[11] = target: rat Peripheral-type Benzodiazepine Receptor (PBR), Tspo (gene 24230) (UniProt P16257); experiment: NVS_MP_rPBR: NovaScreen (NVS) Membrane Protein Assay for rat Peripheral-type Benzodiazepine Receptor (PBR) (AID 2283335)
Procedure, shortened: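 Rat kidney membranes; radioligand binding with displacement, filter-based scintillation counting, 1 h incubation. Primary screen in duplicate at 25 uM, actives followed in concentration series; loss of binding vs DMSO.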

[12] = target: human RAR-related Orphan Receptor gamma (RORg), RORC (gene 6097) (UniProt P51449); experiment: ATG_RORg_TRANS: Attagene TRANS-FACTORIAL HepG2 Assay for human RAR-related Orphan Receptor gamma (RORg) (AID 2283011)
Procedure, shortened: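 First, HepG2 liver cells were transfected with GAL4-UAS-driven reporter constructs and the RORg-Gal4 fusion. Next, they were treated with chemical for 24 h. Finally, reporter mRNA was quantified by RT-PCR and capillary electrophoresis, with upward activity fitted against DMSO.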

[13] = target: bovine Gamma-Aminobutyric Acid Type A Receptor BDZ, alpha 1 site (GABARa1), GABRA1 (gene 780973) (UniProt P08219); experiment: NVS_LGIC_bGABARa1: NovaScreen (NVS) Ligand-Gated Ion Channel Assay for bovine Gamma-Aminobutyric Acid Type A Receptor BDZ, alpha 1 site (GABARa1) (AID 2283321)
Procedure, shortened: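 Radioligand competition binding on bovine cortical membranes, 0.75 h, filter-based scintillation counting. Primary single concentration 25 uM in duplicate; actives rerun in concentration-response to 50 uM max. Loss of signal fitted versus DMSO.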

[14] = target: rat Monoamine Oxidase, MAO-B, Central (MAOBC), Maob (gene 25750) (UniProt P19643); experiment: NVS_ENZ_rMAOBC: NovaScreen (NVS) Enzymatic Assay for rat Monoamine Oxidase, MAO-B, Central (MAOBC) (AID 2283238)
Procedure, shortened: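 Rat brain tissue extract served as the cell-free MAO-B source; enzyme activity was read by scintillation counting 1.17 hours after compound addition. Loss of signal versus DMSO baseline was fitted; primary single-concentration screen at 25 uM, follow-up concentration-response up to 50 uM.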

[15] = target: rat CYP2D1, Cyp2d1 (gene 266684) (UniProt P10633); experiment: NVS_ADME_rCYP2D1: NovaScreen (NVS) CYP450-related Enzyme Activity (ADME) Assay for rat CYP2D1 (AID 2283122)
Procedure, shortened: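 Cell-free fluorescence enzyme-activity assay on extracted rat CYP2D1 protein, read 0.75 h after dosing. Primary screen in duplicate at 10 uM; qualifying chemicals then run in concentration-response to 20 uM max, loss-of-signal versus acetonitrile baseline.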

[16] = target: human Ephrin type-A Receptor 2 (EphA2), EPHA2 (gene 1969) (UniProt P29317); experiment: NVS_ENZ_hEphA2: NovaScreen (NVS) Enzymatic Assay for human Ephrin type-A Receptor 2 (EphA2) (AID 2283155)
Procedure, shortened: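 Cell-free recombinant EphA2 kinase with specific substrate, 1 h, fluorescence with electrophoretic mobility-shift separation of substrate and product. Primary screen at 25 uM in duplicate; hits retested in singleton concentration-response up to 50 uM, referenced to DMSO.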

[17] = target: rat Oxytocin Receptor (OXT), Oxtr (gene 25342) (UniProt P70536); experiment: NVS_GPCR_rOXT: NovaScreen (NVS) G Protein-Coupled Receptor Assay for rat Oxytocin Receptor (OXT) (AID 2283330)
Procedure, shortened: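 Radioligand displacement on rat uterine membranes, 1 h incubation, filter-based scintillation counting. Chemicals were screened in duplicate at 25 uM, and those passing threshold were retested in concentration-response up to 50 uM. Loss of binding was fitted versus DMSO.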

[18] = CCTE_Harrill_HTTr_Apoptosis_PRF_DMEM_12hr: (Pilot) CCTE's 12-hour Apoptosis Assessment for the High-Throughput Transcriptomics (HTTr) Platform, in MCF-7 cells cultured in phenol red-free DMEM + 10% charcoal-stripped fetal bovine serum, Harrill Lab (AID 2283985; active = hit-call score of the fitted dose curve at least 0.9, where 1 is the maximum; inactive = score below 0.9)
Procedure, shortened: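 MCF-7 cells in phenol red-free DMEM with 10% charcoal-stripped FBS, eight-point dilution series, 12 h exposure. Caspase-3/7 activation imaged by high content imaging with CellEvent Green reagent; bidirectional fit vs DMSO.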

[19] = target: human AMP-activated Protein Kinase, alpha 1 (AMPKa1), PRKAA1 (gene 5562) (UniProt Q13131); experiment: NVS_ENZ_hAMPKa1: NovaScreen (NVS) Enzymatic Assay for human AMP-activated Protein Kinase, alpha 1 (AMPKa1) (AID 2283130)
Procedure, shortened: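 Recombinant human AMPKα1 activity was measured cell-free by fluorescent substrate conversion with electrophoretic mobility-shift separation, 1 h after dosing. Duplicate single-point screening was at 25 uM; actives (≥30% inhibition) were retested in concentration-response up to 50 uM.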

[20] = target: human Caspase 10 (CASP10), CASP10 (gene 843) (UniProt Q92851); experiment: NVS_ENZ_hCASP10: NovaScreen (NVS) Enzymatic Assay for human Caspase 10 (CASP10) (AID 2283133)
Procedure, shortened: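 Recombinant human caspase-10 from E. coli, cell-free fluorogenic substrate assay read 1 h after dosing. Primary duplicate screen at 25 uM; hits (e.g. ≥30% inhibition) run singly in concentration-response up to 50 uM, normalised to DMSO.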

Sequence of human Dopamine Transporter (DAT), SLC6A3 (gene 6531) (Q01959 whole entry, looked up): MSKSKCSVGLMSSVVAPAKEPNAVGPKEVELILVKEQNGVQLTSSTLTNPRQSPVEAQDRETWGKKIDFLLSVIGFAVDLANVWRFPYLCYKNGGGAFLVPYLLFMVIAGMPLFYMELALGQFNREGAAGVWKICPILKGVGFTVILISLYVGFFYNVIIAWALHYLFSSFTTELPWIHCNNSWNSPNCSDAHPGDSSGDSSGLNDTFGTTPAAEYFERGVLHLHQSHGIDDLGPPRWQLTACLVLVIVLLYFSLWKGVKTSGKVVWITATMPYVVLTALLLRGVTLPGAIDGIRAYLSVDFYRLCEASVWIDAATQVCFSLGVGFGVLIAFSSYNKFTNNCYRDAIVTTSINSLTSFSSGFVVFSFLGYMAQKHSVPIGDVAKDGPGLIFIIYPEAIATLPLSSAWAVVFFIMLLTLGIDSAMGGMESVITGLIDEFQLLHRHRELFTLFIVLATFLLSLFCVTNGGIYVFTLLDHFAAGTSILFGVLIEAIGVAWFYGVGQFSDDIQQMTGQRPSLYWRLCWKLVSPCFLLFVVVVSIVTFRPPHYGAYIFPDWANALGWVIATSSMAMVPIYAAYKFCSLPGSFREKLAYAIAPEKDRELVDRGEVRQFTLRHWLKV
Sequence of human RAR-related Orphan Receptor gamma (RORg), RORC (gene 6097) (P51449 whole entry, looked up, the tested form may be a part): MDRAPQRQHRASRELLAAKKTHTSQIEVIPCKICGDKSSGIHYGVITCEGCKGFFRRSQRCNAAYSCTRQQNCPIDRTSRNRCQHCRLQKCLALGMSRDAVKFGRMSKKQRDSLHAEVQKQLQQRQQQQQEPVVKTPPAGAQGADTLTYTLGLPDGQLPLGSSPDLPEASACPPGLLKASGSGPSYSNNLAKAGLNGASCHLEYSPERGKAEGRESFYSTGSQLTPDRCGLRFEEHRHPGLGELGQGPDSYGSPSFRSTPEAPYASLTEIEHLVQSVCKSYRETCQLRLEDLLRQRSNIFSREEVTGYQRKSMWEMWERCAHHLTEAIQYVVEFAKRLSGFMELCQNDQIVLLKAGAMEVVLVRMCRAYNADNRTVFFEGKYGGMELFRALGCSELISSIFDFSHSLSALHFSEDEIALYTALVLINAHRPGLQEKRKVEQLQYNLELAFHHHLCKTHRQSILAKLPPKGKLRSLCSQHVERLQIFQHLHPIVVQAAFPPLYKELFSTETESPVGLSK
Sequence of human Caspase 10 (CASP10), CASP10 (gene 843) (Q92851 whole entry, looked up): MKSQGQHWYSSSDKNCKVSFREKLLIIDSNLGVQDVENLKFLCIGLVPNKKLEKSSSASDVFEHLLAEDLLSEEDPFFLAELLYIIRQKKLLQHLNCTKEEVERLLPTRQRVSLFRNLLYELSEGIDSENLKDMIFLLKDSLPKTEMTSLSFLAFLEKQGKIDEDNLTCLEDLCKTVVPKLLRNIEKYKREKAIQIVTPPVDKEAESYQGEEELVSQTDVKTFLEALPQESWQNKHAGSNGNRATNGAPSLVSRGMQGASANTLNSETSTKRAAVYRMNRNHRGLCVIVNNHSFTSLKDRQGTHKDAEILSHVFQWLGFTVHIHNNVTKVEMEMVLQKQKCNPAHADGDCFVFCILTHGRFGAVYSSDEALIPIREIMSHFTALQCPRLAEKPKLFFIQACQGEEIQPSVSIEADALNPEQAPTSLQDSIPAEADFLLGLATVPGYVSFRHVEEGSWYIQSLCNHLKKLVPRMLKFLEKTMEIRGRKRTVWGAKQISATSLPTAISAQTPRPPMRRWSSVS
Sequence of rat Peripheral-type Benzodiazepine Receptor (PBR), Tspo (gene 24230) (P16257 whole entry, looked up): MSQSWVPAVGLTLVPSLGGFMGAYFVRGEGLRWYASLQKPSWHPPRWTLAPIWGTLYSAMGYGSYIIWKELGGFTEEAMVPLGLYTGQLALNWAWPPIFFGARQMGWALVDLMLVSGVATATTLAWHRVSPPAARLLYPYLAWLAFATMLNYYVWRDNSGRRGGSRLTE
Sequence of rat Oxytocin Receptor (OXT), Oxtr (gene 25342) (P70536 whole entry, looked up): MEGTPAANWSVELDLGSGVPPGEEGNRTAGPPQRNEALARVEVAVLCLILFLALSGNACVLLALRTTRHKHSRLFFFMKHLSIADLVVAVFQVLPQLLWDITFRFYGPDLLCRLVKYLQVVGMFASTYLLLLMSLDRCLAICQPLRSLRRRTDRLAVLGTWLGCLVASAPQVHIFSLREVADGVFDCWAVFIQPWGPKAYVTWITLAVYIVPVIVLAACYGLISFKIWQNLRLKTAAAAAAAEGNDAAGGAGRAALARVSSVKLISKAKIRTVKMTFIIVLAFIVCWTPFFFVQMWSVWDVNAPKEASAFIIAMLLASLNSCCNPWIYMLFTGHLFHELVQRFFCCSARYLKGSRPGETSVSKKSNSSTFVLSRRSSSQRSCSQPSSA
Sequence of rat CYP2D1, Cyp2d1 (gene 266684) (P10633 whole entry, looked up): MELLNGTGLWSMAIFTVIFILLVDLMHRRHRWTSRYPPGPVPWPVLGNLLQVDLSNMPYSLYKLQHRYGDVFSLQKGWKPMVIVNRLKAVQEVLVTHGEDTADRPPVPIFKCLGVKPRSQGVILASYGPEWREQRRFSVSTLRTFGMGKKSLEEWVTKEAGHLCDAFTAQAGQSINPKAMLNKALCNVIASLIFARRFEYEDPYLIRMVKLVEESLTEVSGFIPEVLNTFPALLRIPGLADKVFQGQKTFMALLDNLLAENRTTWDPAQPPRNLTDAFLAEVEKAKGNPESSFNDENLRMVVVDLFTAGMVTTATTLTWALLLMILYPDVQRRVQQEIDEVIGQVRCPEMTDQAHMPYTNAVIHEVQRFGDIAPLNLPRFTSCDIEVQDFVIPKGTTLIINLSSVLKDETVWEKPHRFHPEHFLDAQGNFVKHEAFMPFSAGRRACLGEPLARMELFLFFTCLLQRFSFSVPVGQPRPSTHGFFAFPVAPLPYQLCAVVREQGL
Sequence of Luciferin 4-monooxygenase (Photinus pyralis) (P08659 whole entry, looked up): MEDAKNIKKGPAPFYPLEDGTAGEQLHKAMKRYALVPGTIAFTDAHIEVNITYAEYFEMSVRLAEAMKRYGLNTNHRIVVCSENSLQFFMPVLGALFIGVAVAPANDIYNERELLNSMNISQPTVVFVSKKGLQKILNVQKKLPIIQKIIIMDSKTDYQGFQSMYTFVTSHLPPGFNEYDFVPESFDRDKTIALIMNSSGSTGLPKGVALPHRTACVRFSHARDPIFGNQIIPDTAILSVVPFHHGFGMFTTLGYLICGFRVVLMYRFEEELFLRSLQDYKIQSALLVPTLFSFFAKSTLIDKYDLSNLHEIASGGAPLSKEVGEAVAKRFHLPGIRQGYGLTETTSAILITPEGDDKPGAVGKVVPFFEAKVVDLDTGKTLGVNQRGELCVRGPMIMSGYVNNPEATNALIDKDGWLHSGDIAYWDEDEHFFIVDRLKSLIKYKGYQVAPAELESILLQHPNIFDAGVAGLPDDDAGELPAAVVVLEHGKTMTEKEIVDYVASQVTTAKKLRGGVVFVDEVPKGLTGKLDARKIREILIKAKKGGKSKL
Sequence of rat Monoamine Oxidase, MAO-B, Central (MAOBC), Maob (gene 25750) (P19643 whole entry, looked up): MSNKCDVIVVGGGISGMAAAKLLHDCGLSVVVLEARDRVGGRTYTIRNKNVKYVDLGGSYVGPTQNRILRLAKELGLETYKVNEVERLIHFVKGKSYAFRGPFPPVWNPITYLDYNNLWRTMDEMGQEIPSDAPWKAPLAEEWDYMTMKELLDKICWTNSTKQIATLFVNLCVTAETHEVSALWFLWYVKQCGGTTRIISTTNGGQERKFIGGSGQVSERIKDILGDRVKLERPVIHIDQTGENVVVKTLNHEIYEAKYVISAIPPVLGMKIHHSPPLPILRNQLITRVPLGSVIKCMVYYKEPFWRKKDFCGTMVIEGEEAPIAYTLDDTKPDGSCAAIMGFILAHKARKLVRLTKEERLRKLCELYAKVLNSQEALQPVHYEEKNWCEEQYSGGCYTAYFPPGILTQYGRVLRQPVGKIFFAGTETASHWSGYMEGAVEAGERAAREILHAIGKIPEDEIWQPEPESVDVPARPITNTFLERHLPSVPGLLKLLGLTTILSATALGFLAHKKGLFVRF
Sequence of human Ephrin type-A Receptor 2 (EphA2), EPHA2 (gene 1969) (P29317 whole entry, looked up): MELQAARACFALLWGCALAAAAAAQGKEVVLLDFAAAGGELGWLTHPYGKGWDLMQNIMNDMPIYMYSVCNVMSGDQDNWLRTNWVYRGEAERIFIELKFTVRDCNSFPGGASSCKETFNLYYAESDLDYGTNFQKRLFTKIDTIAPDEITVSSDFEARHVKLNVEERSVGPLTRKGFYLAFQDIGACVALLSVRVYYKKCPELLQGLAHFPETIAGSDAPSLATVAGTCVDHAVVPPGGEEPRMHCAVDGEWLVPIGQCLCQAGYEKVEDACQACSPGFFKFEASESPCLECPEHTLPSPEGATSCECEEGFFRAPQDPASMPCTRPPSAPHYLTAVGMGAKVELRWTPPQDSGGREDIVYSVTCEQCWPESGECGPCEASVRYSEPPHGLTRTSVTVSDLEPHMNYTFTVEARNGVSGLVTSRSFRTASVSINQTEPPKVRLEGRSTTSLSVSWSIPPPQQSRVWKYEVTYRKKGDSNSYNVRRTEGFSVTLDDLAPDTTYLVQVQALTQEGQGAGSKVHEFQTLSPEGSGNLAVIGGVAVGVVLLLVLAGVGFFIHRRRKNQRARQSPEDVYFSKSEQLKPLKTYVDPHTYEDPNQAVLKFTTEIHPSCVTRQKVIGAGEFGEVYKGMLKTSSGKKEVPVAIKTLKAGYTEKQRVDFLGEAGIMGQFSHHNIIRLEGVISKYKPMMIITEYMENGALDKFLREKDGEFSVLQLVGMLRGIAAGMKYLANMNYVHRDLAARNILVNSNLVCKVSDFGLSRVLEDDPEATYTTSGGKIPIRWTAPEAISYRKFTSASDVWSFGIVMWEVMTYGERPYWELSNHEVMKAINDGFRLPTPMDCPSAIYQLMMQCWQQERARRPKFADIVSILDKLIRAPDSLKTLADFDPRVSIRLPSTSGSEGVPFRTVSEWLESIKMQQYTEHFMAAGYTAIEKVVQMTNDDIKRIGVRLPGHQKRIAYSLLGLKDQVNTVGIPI

O=C=Nc1ccccc1
outcome [1]: inactive
outcome [2]: inactive
outcome [3]: inactive

O=C1C=CC(=O)C=C1
AC50 [4]: 13.9 µM (active)
AC50 [5]: 50 µM (active)

O=[N+]([O-])O
outcome [6]: inactive
outcome [7]: inactive
outcome [8]: inactive
AC50 [9]: 0.0386 µM (active)
outcome [9]: inactive
AC50 [10]: 0.23 µM (active)
outcome [10]: inactive

CNC(=O)Oc1cc(C)c(SC)c(C)c1
AC50 [11]: 11.7 µM (active)

Nc1ccc([N+](=O)[O-])cc1N
outcome [12]: inactive

Cc1ccc(OP(=O)(Oc2ccc(C)cc2)Oc2ccc(C)cc2)cc1 (tested in a mixture with another compound)
AC50 [11]: 150 nM (active) and 5.34 µM (active)
outcome [6]: inactive
AC50 [7]: 3.99 µM (active)
AC50 [8]: 7.32 µM (active)
AC50 [9]: 7.23 µM (active)
outcome [10]: inactive
outcome [5]: inactive

CC1(C)[C@H](C(=O)O[C@H](C#N)c2cccc(Oc3ccccc3)c2)[C@@H]1C=C(Br)Br
AC50 [11]: 15 µM (active)
AC50 [4]: 7.41 µM (active)
AC50 [6]: 0.418 µM (active)
AC50 [7]: 0.387 µM (active)
AC50 [8]: 2.09 µM (active)
AC50 [9]: 0.639 µM (active)
AC50 [10]: 0.203 µM (active)
outcome [5]: inactive

C[N+](C)(C)CC(=O)[O-]
outcome [12]: inactive

S=c1[nH]c2ccccc2[nH]1
AC50 [1]: 0.0688 µM (active)
outcome [2]: inactive
AC50 [3]: 2.02 µM (active)

CC(=O)C=Cc1ccccc1
outcome [12]: inactive

O=C(O)CCl
outcome [12]: inactive
AC50 [1]: 18.1 µM (active)
outcome [2]: inactive
outcome [3]: inactive

c1ccc(Nc2ccc3ccccc3c2)cc1
AC50 [11]: 25 µM (active)
AC50 [4]: 13 µM (active)

CCSC(=O)N(CC(C)C)CC(C)C
outcome [13]: inactive

O=c1c(-c2ccc(O)cc2)coc2cc(O)cc(O)c12
AC50 [14]: 31.1 µM (active) and 25 µM (active)

CCCCCCCCCC(=O)O
AC50 [13]: 19.7 µM (active)

CC(C)(c1ccc(O)cc1)c1ccc(O)cc1
AC50 [15]: 10 µM (active)
outcome [16]: inactive
outcome [13]: inactive
AC50 [17]: 7.41 µM (active)
outcome [18]: inactive

Cc1nn(C)c(Oc2ccccc2)c1C=NOCc1ccc(C(=O)OC(C)(C)C)cc1
outcome [15]: inactive
outcome [18]: inactive

N#CSCSc1nc2ccccc2s1
AC50 [15]: 0.926 µM (active)
outcome [14]: inactive

CCCCOCCOCCOCc1cc2c(cc1CCC)OCO2
AC50 [15]: 5.69 µM (active)

CCN(CC)CCOc1ccc(C(=C(Cl)c2ccccc2)c2ccccc2)cc1
AC50 [19]: 26.5 µM (active)
AC50 [14]: 12.4 µM (active) [middle of 4 runs]
AC50 [18]: 81.6 µM (active)

Cc1nc(-c2ccc3c(c2)CCN(CCC2CCC(NC(=O)/C=C/c4ccc(F)cc4)CC2)CC3)no1 (configuration not stated)
outcome [19]: inactive
outcome [17]: inactive

CN(C)c1ccc(C(=C2C=CC(=[N+](C)C)C=C2)c2ccc(N(C)C)cc2)cc1
outcome [20]: inactive
AC50 [17]: 20.9 µM (active)

CCCCCCCCCCCCCC[P+](CCCC)(CCCC)CCCC
AC50 [16]: 9.76 µM (active)

c1ccc2[nH]c(-c3cscn3)nc2c1
outcome [16]: inactive
outcome [13]: inactive

O=C(Nc1ccc(Cl)cc1)Nc1ccc(Cl)c(Cl)c1
outcome [16]: inactive

C[C@]12CC[C@@H]3c4ccc(O)cc4C[C@@H](CCCCCCCCCS(=O)CCCC(F)(F)C(F)(F)F)[C@H]3[C@@H]1CC[C@@H]2O (some centres not stated)
outcome [18]: inactive

Oc1cc2ccccc2c2ccccc12
AC50 [20]: 11.1 µM (active)

CCCCCCCCCCCCCCCCOS(=O)(=O)O
outcome [20]: inactive

COc1ccc2c(c1)c(CC(=O)O)c(C)n2C(=O)c1ccc(Cl)cc1
outcome [20]: inactive

O=C(c1ccc(O)cc1O)c1ccc(O)cc1O
AC50 [14]: 12.9 µM (active)

CCCN(CCC)C(=O)SCC
outcome [17]: inactive

COc1cc(-c2nc(NC(=O)c3cc4cc(C)cc(C)c4n3CC(=O)O)sc2CCC2CCCCC2)c(OC)cc1Cl
AC50 [19]: 8.19 µM (active)

CCCCCCCCCCCCc1ccccc1S(=O)(=O)O
AC50 [19]: 11.3 µM (active)
